Source: PubChem BioAssay (EPA / NIEHS)
Results filed as inconclusive are left out. The source made the active and inactive calls. How the source made its calls: active means hit-call score of the fitted dose curve at least 0.9, where 1 is the maximum; inconclusive means response in the unintended direction; inactive means score below 0.9.

Target: rat Histamine Receptor (H3), Hrh3 (gene 85268) (UniProt Q9QYN8)
Test: NVS_GPCR_rH3: NovaScreen (NVS) G Protein-Coupled Receptor Assay for rat Histamine Receptor (H3) (AID 2283303)
Procedure: NVS_GPCR_rH3 is a biochemical, single-readout assay that uses extracted gene-proteins from Rat forebrain membranes in a tissue-based cell-free assay. Measurements were taken 1 hour after chemical dosing in a 48-well plate.NVS_GPCR_rH3 is one of one assay component(s) measured or calculated from the NVS_GPCR_rH3 assay. It is designed to make measurements of radioligand binding, a form of binding reporter, as detected with scintillation counting signals by Filter-based radiodetection technology.Data from the assay component NVS_GPCR_rH3 was analyzed into 1 assay endpoint. This assay endpoint, NVS_GPCR_rH3, was analyzed in the positive analysis fitting direction relative to DMSO as the negative control and baseline of activity. Using a type of binding reporter, loss-of-signal activity can be used to understand changes in the binding as they relate to the gene Hrh3. Furthermore, this assay endpoint can be referred to as a primary readout, because the performed assay has only produced 1 assay endpoint. To generalize the intended target to other relatable targets, this assay endpoint is annotated to the gpcr intended target family, where the subfamily is rhodopsin-like receptor.
Binding assays used specific radioligands (tritiated, iodinated) with non-radioactive competitive displacement ligands in agonist or antagonist protocols (as indicated) and various reference compounds and inhibitors to titrate specific binding to receptors and transporters. Most enzyme assays (CYPs, kinases, phosphatases, proteases, HDACs) used recombinant protein and specific substrates (fluorescence mostly, some colorimetric and radioactive) and inhibitors, followed by a biochemical separation of substrate and product. All assays for the biochemical HTS were initially run in duplicate at a single concentration (10 uM for CYP450 assays and 25 uM for all others). Assay-chemical combinations meeting a pre-defined threshold (e.g., 30% inhibition and other criteria defined below) were then run in singleton concentration-response format with maximum concentration of 20 uM for CYPs and 50 uM for all others. Each assay was run with positive and negative controls, and concurrent controls on every plate. The follow-up (secondary) screen tested active chemical-pairs in concentration series, as well as a few additional assays not tested in the primary screen, some selected negative inactives, and several cases re-run in the concentration series for confirmatory purposes.

rat Histamine Receptor (H3), Hrh3 (gene 85268), sequence (Q9QYN8 whole entry, looked up): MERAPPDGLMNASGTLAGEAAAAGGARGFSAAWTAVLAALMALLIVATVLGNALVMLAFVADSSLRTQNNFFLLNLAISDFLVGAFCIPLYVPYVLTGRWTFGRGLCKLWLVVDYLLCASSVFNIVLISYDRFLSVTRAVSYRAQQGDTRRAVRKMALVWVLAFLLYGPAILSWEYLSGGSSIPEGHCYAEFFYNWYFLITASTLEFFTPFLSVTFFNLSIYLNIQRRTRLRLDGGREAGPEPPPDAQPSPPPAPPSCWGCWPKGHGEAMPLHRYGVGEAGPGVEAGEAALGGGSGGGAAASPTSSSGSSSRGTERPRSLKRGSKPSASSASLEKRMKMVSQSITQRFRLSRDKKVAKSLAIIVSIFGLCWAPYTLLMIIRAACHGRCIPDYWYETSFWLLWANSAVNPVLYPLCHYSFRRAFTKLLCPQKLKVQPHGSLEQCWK

Row | SMILES | outcome | AC50
1 | Cc1[nH]cnc1C[C@H]1CCc2c(C)c3ccccc3n2C1=O | inactive | –
2 | COc1cccc(-c2ccc(/C=C\CN3CCCCCC3)cc2Cl)c1 | – | 10.1 µM (active)
3 | Nc1ccc(Nc2ccccc2)cc1 | – | 16.9 µM (active)
4 | CNS(=O)(=O)c1cc(C(=O)N2CCC(CCN3C4CCC3CC(n3c(C)nc5ccccc53)C4)(c3cccc(F)c3)CC2)c(Cl)cc1F (stereo not given) | – | 1.85 µM (active)
5 | CCOC(=O)c1ccc(C2CCC(NC[C@H](O)COc3ccc(O)c(NS(C)(=O)=O)c3)CC2)cc1 (stereo not given in full) | – | 23.4 µM (active)
6 | CCN(C(=O)c1cc(C)cc(OC[C@H](C)Nc2ccncc2)c1)C(C)C | – | 2.93 µM (active)
7 | CCCN(C1CCN(C(=O)C2CCNCC2)CC1)[C@@H]1CCc2ccc(OC)cc2C1 | – | 0.914 µM (active)
8 | COCCOc1cc2cc(C(=O)NC3CCN(C(C)C)CC3)n(CC(=O)Nc3ccc(Cl)cn3)c2cn1 | – | 12.6 µM (active)
9 | CN(C)c1ccc(N=NS(=O)(=O)O)cc1 | – | 14.6 µM (active)
10 | CC[C@H]1CC[C@H](NCc2cc3c(cc2OC)[C@H]2C[C@H]2C(=O)N3C)[C@H](c2ccccc2)N1 | – | 15 µM (active)
